According to PubChem BioAssay (NCI):
This is part of a sample that, as a whole, favours compounds with a hit. Of some 79,000 tested, about 15% had one in any assay. The source made the active and inactive calls. No stated cut-off is given here; in the data, active means growth inhibition above about 70%; inactive means the rest.

assay: NCI Yeast Anticancer Drug Screen. Data for the bub3 strain (AID 167); details: S. cerevisiae bub3 mutant strain, at 50.0 µM (retest, dose inferred, filed as 5.0), hits give high values
Procedure, shortened: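 Yeast carrying a defined mutation is treated with each compound, and growth is compared with that of vehicle-exposed cells to give inhibition.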

SMILES | growth inhibition
OCCSCc1cc(Cl)cc(Cl)c1O | 77% (active)
CC(=O)Nc1ccccc1C(O)(c1ccccc1)c1ccccc1 | 2% (inactive)
Cc1cc(N=Nc2ccccc2C)c(N)cc1N | 86% (active)
O=C(Nc1ccc(Cl)cc1)Nc1nnc(/C=C/c2ccc(Cl)c(Cl)c2)o1 | 7% (inactive)
CCCCCCCCCCCC(=O)OCCOC(=O)CCCCCCCCCCC | -12% (inactive)
CCN(C(C)=O)c1ccc2c(c1)Cc1ccccc1-2 | 96% (active)
O=[N+]([O-])c1cccn2nc(C3OC(CO)C(O)C3O)nc12 (centres undefined) | -1% (inactive)
Oc1cc(CNCc2ccccc2)c(O)c(CNCc2ccccc2)c1 | -4% (inactive)
N#CSC#Cc1ccc(C#CSC#N)cc1 | 98% (active)
O=C(O)/C=C/C(=O)NNc1nc2ccccc2s1 | -21% (inactive)
COc1ccc2c(c1)[n+]([O-])c(-c1ccc(C)cc1)c(N)[n+]2[O-] | 99% (active)
C=CCc1cc([N+](=O)[O-])ccc1O | 85% (active)
CC(C)C1=CC23CCC4C(C)(C(=O)O)CCCC4(C)C2CC1c1c(O)ccc(O)c13 (centres undefined) | 99% (active)
NC(=O)C(CCc1cccc2ccccc12)c1ccccc1 (centres undefined) | 12% (inactive)
CC(CO)CCC(=O)C(C)C1C(=O)CC2CC3CC(O)CCC3(C)CC21C (centres undefined) | 85% (active)
Oc1c(Cl)cc(Cl)cc1/C=C1\C=Nc2ccccc21 | 23% (inactive)
CCCC(C(=O)OCCN1CCCC1(C)C)C1CCCC1 (centres undefined) | 62% (inactive)
OCCN1CCN(CCCN2c3cc(Cl)ccc3Sc3ccsc32)CC1 | 97% (active)
O=C(O)/C=C/c1ccc2c(c1)CCCC2 | 70% (active)
